# In PubChem BioAssay (NCATS):
# Results filed as inconclusive are left out. Where a call stands in place of a potency, no number is given. The source made the active and inactive calls. Calls follow the shape of the dose curve; as a rule, active = well fitted inhibition curve with a large enough effect; inconclusive = small, poorly fitted or top-dose-only effect; inactive = no such curve, though single readings can be large or run the other way.
# Molecular target: N-terminal Xaa-Pro-Lys N-methyltransferase 1 (Homo sapiens) (UniProt Q9BV86)
# Test: qHTS Assay for Inhibitors of N-terminal methyltransferase 1 (NTMT1): LOPAC validation of the NTMT1 SAHH-coupled ThioGlo3 Assay (AID 1347143);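 also: SAH from peptide methylation measured as thiol fluorescence via SAHH coupling and ThioGlo3; nearly all actives have a fitted effect of over 70% in size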
# Details: recombinant NTMT1, SAHH-coupled ThioGlo3 fluorescence; series mostly up to 114 µM
# Excerpt: Assay Submitter (PI): Rong Huang Ph.D, Purdue University, West Lafayette, IN 47907 The N-terminal methytransferase 1 is the first methyltransferase that methylates protein alpha-N-amines and plays an important role in regulating cell mitosis, chromatin interactions and DNA repair. It is observed to be over-expressed in various cancer patient tissues like malignant melanoma and colorectal cancer tissues. Knockdown of NTMT1 in cancer cells causes cell mitotic defects and enhances sensitivity to DNA damaging chemotherapeutics. […] These critical cellular processes in which NTMT1 is implicated, coupled with emerging links to cellular dysfunction, strengthen the inference that NTMT1 is a compelling novel anticancer target. Progress have been made in understanding the molecular properties of NTMT1 and the biological consequences of protein alpha-N-terminal methylation, but there are no specific small molecule probes available for NTMT1 to fully characterize its MTase activity. To address this unmet need, a panel of assay is created and established to enable quantitative high-throughput screening (qHTS) for novel, potent, and selective small molecule NTMT1 inhibitors. Two orthogonal qHTS that use different reagents (ThioGlo vs. MTaseGlo) are developed for primary robotic screening against the NCATS chemical library of more than 400,000 small molecules. Identified inhibitors are reacquired, validated, and further characterized. […] A pilot screen against the LOPAC library of 1280 compounds is carried out to assess performance of the optimized qHTS in 1536-well plate format. Early Translation Branch (ETB) National Center for Advancing Translational Sciences (NCATS) National Institute of Health (NIH)
# Materials: NTMT1 enzyme, substrate SPKRIA, control peptide RCC1-6 is provided by the Huang laboratory. ThioGlo3 Assay: In brief, 125nM NTMT1 enzyme was dispensed into a 1536-well assay plate with Aurora Discovery BioRAPTR Flying Reagent Dispenser (FRD, Beckton-Dickenson). Compounds (at various concentration) or 1uM RCC1-6 (SPKRIA) control were transferred to the assay plate using the Kalypsys 1536-pintool apparatus. After 1 min of room temperature incubation, 1uL of substrate (100uM SAM, 10uM SAHH, 15uM ThioGlo3) was added to the wells bringing the final assay volume to 4uL. Initial (background) fluorescence readout (EX: 340nm, EM: 450nm) was then detected using the PerkinElmer ViewLux microplate imager and a final fluorescence readout was taken after 30 min of room temperature incubation. The data was normalized to the background fluorescence.
# Potency is read from the fitted curve at half-maximal effect.
# Sequence of N-terminal Xaa-Pro-Lys N-methyltransferase 1 (Homo sapiens) (Q9BV86 whole entry, looked up): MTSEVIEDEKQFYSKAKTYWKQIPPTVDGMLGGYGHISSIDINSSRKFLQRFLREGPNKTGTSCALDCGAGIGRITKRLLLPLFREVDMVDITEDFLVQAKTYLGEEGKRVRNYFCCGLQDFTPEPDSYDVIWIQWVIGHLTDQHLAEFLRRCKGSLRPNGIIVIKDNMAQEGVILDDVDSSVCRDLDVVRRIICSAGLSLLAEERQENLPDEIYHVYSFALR
row,Structure (SMILES),Potency
1,Cn1cc(C(F)(F)F)nc1-c1ccc(OCC(O)CNCCOc2ccc(O)c(C(N)=O)c2)cc1 (stereo not given),56.2 µM (active)
2,CC(=O)[C@H]1CCC2C3CC=C4C[C@@H](OS(=O)(=O)O)CC[C@]4(C)C3CC[C@@]21C (stereo not given in full),inactive
3,CC(C)[C@@H]1CC[C@@H](C)C[C@@H]1P(=O)(c1ccccc1)c1ccccc1,inactive
4,O=C(O)C1CCNCC1,inactive
5,NC1(C(=O)O)CC1,inactive
6,COc1ccc(-c2cc3ncc(C)n3c(Nc3ncccc3C(N)=O)n2)cc1OC,56.2 µM (active)
7,CC(C)C[C@H](NC(=O)C1OC1C(=O)O)C(=O)NCCCCN=C(N)N (stereo not given in full),inactive
8,COc1ccc(C(=O)NCc2cccnc2)cc1C(=O)NCc1cccnc1,inactive
9,N[C@@H](Cc1ccc(O)c(I)c1)C(=O)O,inactive
10,C=C1C[C@@]23CC[C@H]4[C@@](C)(CCC[C@@]4(C)C(=O)OC4OC(CO)C(O)C(O)C4O)[C@@H]2CC[C@]1(OC1OC(CO)C(O)C(O)C1OC1OC(CO)C(O)C(O)C1O)C3 (stereo not given in full),inactive
11,NCCCCN=C(N)N,inactive
12,Brc1c(Br)c(Br)c2[nH]cnc2c1Br,50.1 µM (active)
13,NC(N)=N[C@@H](CCC(=O)O)C(=O)O,inactive
14,CC(=O)NNC(=O)N1Cc2ccccc2Oc2ccc(Cl)cc21,inactive
15,O=C(O)CCC(=O)N1CCCC1C(=O)O (stereo not given),inactive
16,CN1Cc2sccc2C(c2ccc(O)c(O)c2)C1 (stereo not given),39.8 µM (active)
17,CC1CNCCN1S(=O)(=O)c1cccc2cnccc12 (stereo not given),inactive
18,CCCCCCN(CCCCCC)C(=O)Cc1c(-c2ccc(F)cc2)[nH]c2ccccc12,79.4 µM (active)
19,N[C@@H](CS(=O)O)C(=O)O,inactive
20,COc1cc(N)c(Cl)cc1C(=O)OCCN1CCCCC1,inactive

row,Structure (SMILES),Potency
1,Cc1cc2c(cc1Cl)N(C(=O)Nc1ccnc3ccccc13)CC2,inactive
2,NCCCCN,inactive
3,COc1cc(C(O)C(=O)O)ccc1O (stereo not given),inactive
4,NS(=O)(=O)c1cccc2c1c([N+](=O)[O-])cc1nc(O)c(O)nc12,50.1 µM (active)
5,COC(=O)C(C)(N)Cc1ccc(O)cc1 (stereo not given),inactive
6,OC1(c2ccc(Cl)cc2)CCN(Cc2c[nH]c3ccccc23)CC1,inactive
7,Cc1nc2n(c(=O)c1CCN1CCC(c3noc4cc(F)ccc34)CC1)CCCC2O (stereo not given),inactive
8,CCCCCCCCCC(=O)NC(CN1CCOCC1)[C@H](O)c1ccccc1 (stereo not given in full),inactive
9,Cc1cccc(C)c1OCC(N)C(C)C (stereo not given),50.1 µM (active)
10,N[C@@H](Cc1c[nH]c2ccccc12)C(=O)O,inactive
11,Nc1nc2ccc(Cl)cc2c2nc(-c3ccco3)nn12,12.6 µM (active)
12,Cc1cc(Cn2cnc3c2C[C@@H](C(=O)O)N(C(=O)C(c2ccccc2)c2ccccc2)C3)ccc1N,inactive
13,CC(C)NC[C@H](O)COc1ccc(CC(N)=O)cc1,inactive
14,COc1ccc(NC(=O)c2ccc(-c3ccc(-c4noc(C)n4)cc3C)cc2)cc1N1CCN(C)CC1,inactive
15,CCCCCCCC/C=C\CCCCCCCC(=O)NCCc1ccc(O)c(O)c1,inactive
16,CN[C@H](CC(=O)O)C(=O)O,inactive
17,CC(C)C[C@H](NC(=O)[C@H](O)[C@H](N)Cc1ccccc1)C(=O)O,inactive
18,O=C(O)C1=CCCN(CCON=C(c2ccccc2)c2ccccc2)C1,inactive
19,c1ccc2c(c1)CC(N1CCN(c3cccc4c3OCCO4)CC1)C2,inactive
20,C[C@H]1CC2C3CCC4=CC(=O)C=C[C@]4(C)[C@@]3(Cl)[C@@H](O)C[C@]2(C)[C@@]1(O)C(=O)CO (stereo not given in full),inactive
